# Test results taken from PubChem BioAssay (NCI).
# About 79,000 compounds went through this panel and 15% of them were active in at least one assay; those are over-represented in the sample as a whole. A number with no mark means an inactive call. Calls of active or inactive are those of the source. Rule as the data show it: active = growth inhibition above about 70%; inactive = the rest.
# How the values were obtained:
# [1] = NCI Yeast Anticancer Drug Screen. Data for the rad50 strain (AID 155);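 also: 0% = growth of vehicle-only cultures of the same strain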; settings: S. cerevisiae rad50 strain growth inhibition; at 50.0 µM; active compounds read high
# How it was run: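 Compounds were tested on a yeast strain with an engineered DNA damage repair alteration; the reported value is growth inhibition normalised to vehicle treatment.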
# [2] = NCI Yeast Anticancer Drug Screen. Data for the mec2-1 strain (AID 157); settings: S. cerevisiae mec2-1 strain, at 50.0 µM, active compounds read high
# How it was run: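 Vehicle-treated cultures served as reference for growth inhibition of compound-exposed mec2-1 yeast.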
# [3] = NCI Yeast Anticancer Drug Screen. Data for the sgs1 mgt1 strain (AID 161);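 also: 0% = growth of cultures given vehicle only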; settings: S. cerevisiae sgs1 mgt1 strain, at 50.0 µM, active compounds read high
# How it was run: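 Genetically altered yeast, compound exposure, growth inhibition relative to vehicle.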
# [4] = NCI Yeast Anticancer Drug Screen. Data for the cln2 rad14 strain (AID 165);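 also: 0% = growth equal to vehicle treated cultures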; settings: S. cerevisiae cln2 rad14 strain, at 50.0 µM, active compounds read high
# How it was run: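 Each compound was tested on cln2 rad14 yeast. Inhibition of growth was calculated against vehicle-exposed controls.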
# [5] = NCI Yeast Anticancer Drug Screen. Data for the bub3 strain (AID 167); settings: S. cerevisiae bub3 mutant strain, at 50.0 µM, active compounds read high
# How it was run: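 Growth of a checkpoint-deficient yeast mutant is measured after compound exposure. Values represent inhibition relative to vehicle.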
# [6] = NCI Yeast Anticancer Drug Screen. Data for the mlh1 rad18 strain (AID 175); settings: S. cerevisiae mlh1 rad18 strain growth inhibition; at 50.0 µM; active compounds read high
# How it was run: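 Vehicle-treated cultures served as the reference for growth inhibition in a yeast strain carrying DNA damage repair alterations exposed to each compound.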
SMILES,growth inhibition [1],growth inhibition [2],growth inhibition [3],growth inhibition [4],growth inhibition [5],growth inhibition [6]
Clc1ccc2c(c1)nnn2OC1CCCC1,10.4%,-3.7%,-11.1%,-24.9%,-10.8%,-6.8%
CCCCOC(=O)CCc1nc2c([nH]1)c(=O)n(C)c(=O)n2C,15.8%,8.9%,9.5%,42.4%,9.65%,-0.45%
CCNC(=O)OCCN(CCOC(=O)NCC)CCc1cccc(OC)c1OC,6.1%,6.65%,-7.3%,1.95%,-3.5%,20.6%
NC(=O)c1ccncc1,-5%,-7.3%,-13.1%,5.35%,-1.05%,-6%
CCCCCCCCCCCCCCCC(=O)OCC1OC(n2ccc(N)nc2=O)C(O)C1O (stereo not given),-1.2%,-10.3%,3.2%,8.2%,4.1%,-2.8%
C/C(=N\NC(N)=S)c1ccc(/C(C)=N/NC(N)=S)cc1,-44.6%,-0.25%,0.8%,-13.2%,-1.2%,-19.6%
O=C(CBr)c1cc(-c2ccc(Cl)cc2)nc2c(-c3ccccc3)cccc12,14.2%,1.2%,27.6%,48.9%,2.15%,14.4%
COc1cc(CO)c(CO)cc1OC,-5.05%,-3.2%,-5.65%,-10.8%,4%,-8.95%
CN(C)N1C(=O)c2ccccc2NC1c1ccccc1 (stereo not given),-19.2%,-1.35%,29.6%,2%,18.9%,5.15%
C(=C/c1nnc2ncccn12)/c1ccccc1,-13.8%,-4.85%,-1.5%,-15.7%,0.05%,-5.4%
N#Cc1cnn(-c2ccccc2)c1N,25.5%,-7.4%,-0.3%,-0.85%,-4.3%,-1.45%
Cc1ccccc1-c1c(N)nc(N)nc1C(=O)Nc1nccs1,-26.6%,-36.2%,-39.6%,-3.85%,-28.1%,-7.9%
Cc1ccc(C)c(NC(=O)C(=O)C2C(=O)N(c3ccccc3)N=C2N)c1 (stereo not given),-38.5%,-29.4%,-1.25%,1.9%,-26.4%,-14%
CCCCC(=O)N/N=C\c1cc(Cl)ccc1[N+](=O)[O-],17.6%,1.6%,-6.65%,33.2%,7.7%,1.05%
O=Cc1cc2c(cc1-c1c(C=O)ccc3c1OCO3)OCO2,58.2%,27.2%,46.9%,18.6%,30.9%,26.6%
O=C(OCc1ccccc1)c1ccccc1-c1c2ccc(=O)cc-2oc2cc(OCc3ccccc3)ccc12,33.4%,18%,40.9%,23.6%,21.3%,26.1%
O=C(CCl)NCCCCCNC(=O)CCl,-11.7%,2.85%,-6.85%,-31.7%,15.2%,17.6%
CC/C(=N/N(C)C)C(=O)O,-29.4%,-3.9%,-5.3%,-10.6%,-17.1%,-16.3%
COc1cc(/C=C/C(=N\NC(N)=S)c2sc(NNC(C)=O)nc2C)ccc1O,22.9%,6.8%,16.3%,21.2%,24.6%,14.8%
CCC(C)C(=O)/C=C/c1ccccc1 (stereo not given),14.2%,-6.15%,-2.85%,-25.3%,21.3%,-12.1%

SMILES,growth inhibition [1],growth inhibition [2],growth inhibition [3],growth inhibition [4],growth inhibition [5],growth inhibition [6]
Cc1cc(C)c2cccc-2c(C)c1,-11.8%,-11.3%,-12.3%,-6.15%,-4.9%,-9.95%
O=C(/C=C/c1ccccc1)Nc1ccccc1C(F)(F)F,4.45%,9.05%,0.7%,-3.7%,12.6%,18.2%
Nc1ccc(S(=O)(=O)Nc2nc3ccccc3nc2Nc2ccc(S(N)(=O)=O)cc2)cc1,6.3%,-5.05%,-13.8%,-13.7%,-10.3%,-13.6%
O=S(=O)(O)c1cccc(/C(=N\Nc2ccccn2)c2ccccn2)c1,44%,25.9%,59.8%,40.5%,51.5%,45.4%
N#Cc1nc(NC(=O)c2ccccc2C(=O)O)c(C#N)[nH]1,1.5%,14.1%,-20.8%,4.95%,-8.85%,-29.3%
Cc1ccc(C(=O)N/N=C/c2ccc3ccccc3c2)cc1,-1%,-13.2%,-5.25%,-13.8%,33.4%,-5.3%
N=C(N)SCC(O)c1ccccc1 (stereo not given),6.35%,-11.4%,-13.6%,-42.4%,-3.1%,-19.5%
C#CCNCCCn1c(=O)nc2n(-c3ccccc3)c3ccccc3nc-2c1=O,56%,19.2%,27.1%,29.4%,0.55%,43%
COc1ccc(-c2ccc(OC)cc2)cc1,2.9%,-2.75%,-3.8%,-0.65%,21.4%,3%
O=C(O)/C(=C\c1ccccc1Cl)S(=O)(=O)c1ccccc1,-25.5%,-6.45%,-12.6%,-0.35%,-16%,15.1%
COc1ccccc1C(=O)N/N=C/c1ccccc1Cl,4.25%,35.3%,32.4%,-4.3%,9.05%,30.1%
CC1CCCC(C)C1O (stereo not given),-19.7%,-28.1%,-13.9%,12.3%,-4.6%,-14.1%
C/C(=N\NC(N)=S)c1sc(-n2nc(-c3ccccc3)cc2-c2ccccc2)nc1C,4.65%,-18.2%,12.2%,0.25%,26.6%,15.7%
C[C@@H](Oc1ccc(Oc2cnc3ccc(Cl)cc3n2)cc1)C(=O)O,15.8%,5.4%,4.2%,37.8%,15.2%,3.95%
CCOC(=O)CNC(=O)C(CC(C)C)NC(=O)OCc1ccccc1 (stereo not given),6.7%,7.9%,28.8%,5.25%,2.8%,-11%
O=C(/C=C/C(=O)NCc1ccccc1)NCc1ccccc1,-0.2%,0.4%,16.9%,-11.1%,4.7%,-5.95%
CCc1ccc(N=Nc2c(F)c(F)c(N(C)C)c(F)c2F)cc1,-2.4%,7.7%,6.85%,4.1%,1.05%,-1.25%
CNc1ncnc2c1ncn2C,20.8%,24.5%,-7.1%,-17.1%,1.6%,-2.1%
CCOc1ccc(OCC)c2c1C(=O)c1ccccc1C2=O,-6.8%,15.3%,1.15%,-1.3%,9.15%,-5.8%
CCC[CH2][Sn]([CH2]CCC)([O]C(=O)c1ccc(OC)c(OC)c1OC)[O][Sn]([CH2]CCC)([CH2]CCC)[O]C(=O)c1ccc(OC)c(OC)c1OC,85.7% (active),85% (active),86.3% (active),85.2% (active),87.2% (active),86.3% (active)
